# According to PubChem BioAssay AID1508601 (ICCB-Longwood Screening Facility, Harvard Medical School, 2020):
# Out of some 5,700 compounds screened, about 85 (1%) were called active. Rule as the data show it: active = p53-positive nuclei above about 36% (passing the limit was not always enough); inactive = the rest. Shown is part of a subset that was picked to be rich in actives.
# Key:
# [1] = p53 stabilisation in HPV-positive human cells, imaging, p53-positive nuclei imaging, 24 h, 48 h (AID 1508601); details: 24/48 h
# [2] = target: Cellular tumor antigen p53 (Homo sapiens) (UniProt P04637); assay: as above; details: 24/48 h, stronger effect = higher value
# Cellular tumor antigen p53 (Homo sapiens), sequence (P04637 whole entry, looked up): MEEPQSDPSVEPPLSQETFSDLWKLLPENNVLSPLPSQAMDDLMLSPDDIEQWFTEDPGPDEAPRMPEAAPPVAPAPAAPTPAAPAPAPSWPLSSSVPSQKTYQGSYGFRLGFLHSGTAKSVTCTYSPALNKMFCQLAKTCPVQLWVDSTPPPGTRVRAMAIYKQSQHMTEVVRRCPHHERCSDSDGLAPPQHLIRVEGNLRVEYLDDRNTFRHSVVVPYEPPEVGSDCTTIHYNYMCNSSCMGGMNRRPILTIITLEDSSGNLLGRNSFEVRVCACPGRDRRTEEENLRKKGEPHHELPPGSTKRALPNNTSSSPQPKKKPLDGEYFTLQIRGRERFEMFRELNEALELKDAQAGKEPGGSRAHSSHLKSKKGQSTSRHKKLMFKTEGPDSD
# [3] = measured here: cell number at 24 h, concentration not given here
# [4] = measured here: cell number at 48 h, concentration not given here
# [5] = measured here: p53 positive nuclei at 24 h, concentration not given here
# [6] = measured here: cell number at 24 h, Library stock concentration: 3.33 mM
# [7] = measured here: cell number at 48 h, Library stock concentration: 3.33 mM
# [8] = Library stock concentration: 3.33 mM
# [9] = measured here: p53 positive nuclei at 24 h, Library stock concentration: 3.33 mM
# [10] = measured here: cell number at 24 h, Library stock concentration: 80 uM
# [11] = measured here: cell number at 24 h, Library stock concentration: 400 uM
# [12] = measured here: cell number at 24 h, Library stock concentration: 2 mM
# [13] = measured here: cell number at 24 h, Library stock concentration: 10 mM
# [14] = measured here: cell number at 48 h, Library stock concentration: 80 uM
# [15] = measured here: cell number at 48 h, Library stock concentration: 400 uM
# [16] = measured here: cell number at 48 h, Library stock concentration: 2 mM
# [17] = measured here: cell number at 48 h, Library stock concentration: 10 mM
# [18] = Library stock concentration: 80 uM
# [19] = Library stock concentration: 400 uM
# [20] = Library stock concentration: 2 mM
# [21] = Library stock concentration: 10 mM
# [22] = measured here: p53 positive nuclei at 24 h, Library stock concentration: 80 uM
# [23] = measured here: p53 positive nuclei at 24 h, Library stock concentration: 400 uM
# [24] = measured here: p53 positive nuclei at 24 h, Library stock concentration: 2 mM
# [25] = measured here: p53 positive nuclei at 24 h, Library stock concentration: 10 mM
structure (smiles),measurement,setting,value
CCCCC/C=C\C/C=C\C/C=C\CCCCCCC(=O)OC,"nuclei count, normalised",[1]; [3],114%
same,"nuclei count, normalised",[1]; [4],108%
same,"p53-positive nuclei, normalised",[2]; concentration not given here,0.0353% (inactive)
same,"p53-positive nuclei, normalised",[2]; [5],0.00725%
CCC(C)C(NC(=O)C(CCC(=O)O)NC(=O)C(CC(C)C)NC(=O)C1CN=C(C(N)C(C)C)S1)C(=O)NC1CCCCNC(=O)C(CC(N)=O)NC(=O)C(CC(=O)O)NC(=O)C(Cc2cnc[nH]2)NC(=O)C(Cc2ccccc2)NC(=O)C(C(C)CC)NC(=O)C(CCCN)NC1=O (configuration not stated),"nuclei count, normalised",[1]; [6],97.5%
same,"nuclei count, normalised",[1]; [7],99%
same,"p53-positive nuclei, normalised",[2]; [8],-0.136% (inactive)
same,"p53-positive nuclei, normalised",[2]; [9],-0.227%
C[C@]12CC[C@H]3c4ccc(O)cc4CC[C@H]3[C@@H]1CCC2=O,"nuclei count, normalised",[1]; [6],111%
same,"nuclei count, normalised",[1]; [7],121%
same,"p53-positive nuclei, normalised",[2]; [8],-0.0334% (inactive)
same,"p53-positive nuclei, normalised",[2]; [9],-0.211%
COC(=O)[C@]12CCC(C)(C)C[C@@H]1[C@@H]1C(=O)C=C3[C@]4(C)C=C(C#N)C(=O)C(C)(C)[C@@H]4CC[C@@]3(C)[C@]1(C)CC2,"nuclei count, normalised",[1]; [6],36.3%
same,"nuclei count, normalised",[1]; [7],29.9%
same,"p53-positive nuclei, normalised",[2]; [8],79.7% (active)
same,"p53-positive nuclei, normalised",[2]; [9],88.9%
CCCCN=C(N)NO,"nuclei count, normalised",[1]; [3],99.4%
same,"nuclei count, normalised",[1]; [4],99.4%
same,"p53-positive nuclei, normalised",[2]; concentration not given here,-0.143% (inactive)
same,"p53-positive nuclei, normalised",[2]; [5],-0.0268%
Fc1cc(-c2ccnc(Nc3ccc(-n4cnc(N5CCOCC5)n4)cc3)n2)cc(N2CCOCC2)c1,"nuclei count, normalised",[1]; [10],86.7%
same,"nuclei count, normalised",[1]; [11],101%
same,"nuclei count, normalised",[1]; [12],64.8%
same,"nuclei count, normalised",[1]; [13],36.4%
same,"nuclei count, normalised",[1]; [14],73%
same,"nuclei count, normalised",[1]; [15],81%
same,"nuclei count, normalised",[1]; [16],43.7%
same,"nuclei count, normalised",[1]; [17],21.7%
same,"p53-positive nuclei, normalised",[2]; [18],27.8% (inactive)
same,"p53-positive nuclei, normalised",[2]; [19],13.6% (inactive)
same,"p53-positive nuclei, normalised",[2]; [20],90.9% (active)
same,"p53-positive nuclei, normalised",[2]; [21],38.1% (inactive)
same,"p53-positive nuclei, normalised",[2]; [22],7.9%
same,"p53-positive nuclei, normalised",[2]; [23],2.88%
same,"p53-positive nuclei, normalised",[2]; [24],49.4%
same,"p53-positive nuclei, normalised",[2]; [25],15.7%
Cc1nc(N)sc1-c1ccnc(Nc2ccc(N3CCOCC3)cc2)n1,"nuclei count, normalised",[1]; [6],40.5%
same,"nuclei count, normalised",[1]; [7],28.3%
same,"p53-positive nuclei, normalised",[2]; [8],-0.214% (inactive)
same,"p53-positive nuclei, normalised",[2]; [9],-0.143%
O=C(Nc1ccc(-c2ccnc(Nc3ccc(N4CCOCC4)cc3)n2)cc1)C1CCCN1 (configuration not stated),"nuclei count, normalised",[1]; [10],114%
same,"nuclei count, normalised",[1]; [11],116%
same,"nuclei count, normalised",[1]; [12],107%
same,"nuclei count, normalised",[1]; [6],102%
same,"nuclei count, normalised",[1]; [13],104%
same,"nuclei count, normalised",[1]; [14],109%
same,"nuclei count, normalised",[1]; [15],109%
same,"nuclei count, normalised",[1]; [16],104%
same,"nuclei count, normalised",[1]; [7],95.9%
same,"nuclei count, normalised",[1]; [17],101%
same,"p53-positive nuclei, normalised",[2]; [18],0.0592% (inactive)
same,"p53-positive nuclei, normalised",[2]; [19],-0.0399% (inactive)
same,"p53-positive nuclei, normalised",[2]; [20],-0.0329% (inactive)
same,"p53-positive nuclei, normalised",[2]; [8],-0.0902% (inactive)
same,"p53-positive nuclei, normalised",[2]; [21],0.0109% (inactive)
same,"p53-positive nuclei, normalised",[2]; [22],0.0145%
same,"p53-positive nuclei, normalised",[2]; [23],-0.114%
same,"p53-positive nuclei, normalised",[2]; [24],0.0282%
same,"p53-positive nuclei, normalised",[2]; [9],-0.231%
same,"p53-positive nuclei, normalised",[2]; [25],-0.058%
CC(C)CC(NC(=O)CNC(=O)c1cc(Cl)ccc1Cl)B1OC(=O)CC(CC(=O)O)(C(=O)O)O1 (configuration not stated),"nuclei count, normalised",[1]; [6],46.4%
same,"nuclei count, normalised",[1]; [7],36.8%
same,"p53-positive nuclei, normalised",[2]; [8],97.7% (active)
same,"p53-positive nuclei, normalised",[2]; [9],101%
CCCC(C)NC(=O)c1ccc(Cl)c(Cl)c1 (configuration not stated),"nuclei count, normalised",[1]; [6],116%
same,"nuclei count, normalised",[1]; [7],114%
same,"p53-positive nuclei, normalised",[2]; [8],-0.00479% (inactive)
same,"p53-positive nuclei, normalised",[2]; [9],-0.344%
CC(C)CC(NC(=O)CNC(=O)c1cc(Cl)ccc1Cl)B(O)O (configuration not stated),"nuclei count, normalised",[1]; [6],50.2%
same,"nuclei count, normalised",[1]; [7],43.3%
same,"p53-positive nuclei, normalised",[2]; [8],98% (active)
same,"p53-positive nuclei, normalised",[2]; [9],94%
